According to the supplement of paper PMC3842684:

These compounds were tested on P. falciparum NF54-pfs16-GFP late (IV-V) stage gametocytes (assay: relative % inhibition of viable gametocyte number; higher = more gametocytocidal). Settings: 0.5 µM; stage: late (IV-V) gametocyte; incubation 72 h.
In short: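 Viable gametocytes were counted by confocal imaging as elongated GFP objects carrying MitoTracker Red signal above a cut-off, after 72 h of compound exposure (5 or 0.5 µM) at 37°C in 5% CO2 and 5% O2 and overnight staining. The NF54 pfs16-GFP gametocytes had been magnet-isolated at early (I/IIa, day 2) or late (day 8) stage and plated at 10% parasitaemia, 0.1% haematocrit in 384-well poly-D-lysine imaging plates. Relative inhibition was normalised to vehicle and positive-control wells within each plate.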

Q: How did the relative % inhibition turn out when CCC(O)c1ccc(Br)cc1NC(=O)c1cccc(Cl)c1 (centres undefined) was run?
A: 12%

Q: With Cc1c(C)n(Cc2ccc(F)cc2)c2ccc(C(=O)NCc3ccco3)cc12 as the compound, how does the relative % inhibition read?
A: 16.9%

Q: For Nc1ccn(C2O[C@H](CO)[C@@H](O)[C@H]2O)c(=O)n1 (some centres undefined), which relative % inhibition is on record?
A: 8.91%

Q: How did the relative % inhibition turn out when c1ccc(-c2ccc(-c3nc4ccccc4[nH]3)cc2)cc1 was run?
A: 15.9%

Q: OC(CNCC1CCCO1)Cn1c2ccc(Cl)cc2c2cc(Cl)ccc21 (centres undefined) was tested. Which relative % inhibition did it give?
A: 45.5%

Q: Which relative % inhibition does the source give for Nc1ccc(-c2nc3cc(Cc4ccc5[nH]c(-c6ccc(N)cc6)nc5c4)ccc3[nH]2)cc1 here?
A: 14.6%

Q: O=C1C2=C(Nc3ccccc3SC2c2ccccc2)c2ccccc21 (centres undefined) was tested. Which relative % inhibition did it give?
A: 61.6%

Q: How did the relative % inhibition turn out when CN(C)c1ccc(-c2nc3cc(N)ccc3[nH]2)cc1 was run?
A: -13.1%

Q: For CC1CCN(Cc2ccc(NC(=O)c3cc4ccc5cccnc5c4[nH]3)cc2)CC1, which relative % inhibition is on record?
A: 0.926%

Q: COC(=O)c1ccc(C2C3=C(O)CC(c4ccc(F)cc4)CC3=Nc3ccccc3N2C(=O)c2ccccc2)cc1 (centres undefined) was tested. Which relative % inhibition did it give?
A: 88.6%

Q: For O=C(Nc1ccc(Br)cc1)Nc1cccc(Cl)c1, which relative % inhibition is on record?
A: -8.75%

Q: Which relative % inhibition does the source give for O=C1c2ccc3c4c(ccc(c24)C(=O)N1CCCCO)C(=O)N(CCCCO)C3=O here?
A: 5.48%

Q: For O=C(NC1CCN(Cc2ccccc2)CC1)c1cc(C(=O)NC2CCN(Cc3ccccc3)CC2)cc(C(=O)NC2CCN(Cc3ccccc3)CC2)c1, which relative % inhibition is on record?
A: 0.475%

Q: FC(F)(F)c1cccc(Nc2nc3ccccc3nc2Nc2cccc(C(F)(F)F)c2)c1 was tested. Which relative % inhibition did it give?
A: 105%

Q: With COc1ccc(OC)c(C2C3=C(CC(C)(C)CC3=O)N(c3ccc(Cl)c(Cl)c3)C3=C2C(=O)CC(C)(C)C3)c1 as the compound, how does the relative % inhibition read?
A: 13.8%

Q: Which relative % inhibition does the source give for COc1ccc(C=C2SC(=N)N(c3ccccc3OC)C2=O)cc1 here?
A: 0%

Q: For O=C(CCc1ccccc1)c1ccccc1OCC(O)CN1CCCCC1 (centres undefined), which relative % inhibition is on record?
A: 15%

Q: Which relative % inhibition does the source give for CCOc1cc2c(cc1OCC)C(c1cc(Cl)ccc1O)NCC2 (centres undefined) here?
A: 19%

Q: Which relative % inhibition does the source give for COc1ccc(-n2ccnc2SCC(=O)Nc2cc(C)ccc2C)c(OC)c1 here?
A: -4.39%

Q: With COc1ccc(C)c2sc(N(Cc3cccnc3)C(=O)c3ccc(C#N)cc3)nc12 as the compound, how does the relative % inhibition read?
A: -23.5%

Q: COc1ccc(C(=O)C2CC2c2ccc(Cl)cc2)cc1 (centres undefined) was tested. Which relative % inhibition did it give?
A: 14.7%

Q: With CCc1ccc(Nc2cc(C)nc3nc(C)nn23)cc1 as the compound, how does the relative % inhibition read?
A: 4.51%

Q: For COc1ccc(NC(=O)C2c3ccccc3C(=O)N(CC(C)C)C2c2cccs2)cc1Cl (centres undefined), which relative % inhibition is on record?
A: 54.9%

Q: For COc1ccc(C(C)=O)cc1N1C(=O)C2C(C1=O)C1(c3ccccc3)C(=O)C2(c2ccccc2)C(c2ccc(C)cc2)=C1c1ccc(C)cc1 (centres undefined), which relative % inhibition is on record?
A: 78.9%

Q: Which relative % inhibition does the source give for CCN(CC)c1ccc(NC(=O)c2cccs2)cc1 here?
A: 16.7%

Q: How did the relative % inhibition turn out when O=C1c2ccccc2-c2nnc(-c3ccc(Br)cc3)cc21 was run?
A: 75.4%

Q: With CCOC(=O)c1cnc2ccc(OC)cc2c1NCc1ccccc1 as the compound, how does the relative % inhibition read?
A: 10.1%

Q: With COc1ccc(CCN2C(=O)c3[nH]nc(-c4cc(Cl)c(C)cc4O)c3C2c2ccccc2F)cc1 (centres undefined) as the compound, how does the relative % inhibition read?
A: 30.2%

Q: Which relative % inhibition does the source give for Cc1ccc(N2C3c4ccccc4N(S(=O)(=O)c4ccc(C)cc4)C2c2ccccc2N3S(=O)(=O)c2ccc(C)cc2)cc1 here?
A: 95%

Q: For COc1cccc(Nc2nc(NCCO)c3ccccc3n2)c1, which relative % inhibition is on record?
A: 17.4%

Q: Which relative % inhibition does the source give for COc1cc(-c2nc(-c3ccc(Sc4ccccc4)cc3)c(-c3ccccc3)[nH]2)cc(OC)c1O here?
A: 3.44%

Q: With CCOC(=O)c1c(NC(=O)c2ccccc2)sc2c(O)c(CN(CC)CC)ccc12 as the compound, how does the relative % inhibition read?
A: 64.2%

Q: With Cc1cc(N(C)C)nc(Nc2ccc(NC(=O)Nc3ccccc3)cc2)n1 as the compound, how does the relative % inhibition read?
A: 24%

Q: Which relative % inhibition does the source give for COc1ccc(-c2nonc2NC(=O)c2cccc(C)c2)cc1OC here?
A: -13.4%

Q: Which relative % inhibition does the source give for CN1CCN(c2c3c(c(C#N)c4nc5ccccc5n24)CCC3)CC1 here?
A: -1.94%

Q: With Nc1nc(Nc2cccc(F)c2)nc2ccccc12 as the compound, how does the relative % inhibition read?
A: 15.1%

Q: For Cc1cc(NC(=O)c2ccc(-c3ccccc3)cc2)no1, which relative % inhibition is on record?
A: 13.3%

Q: Which relative % inhibition does the source give for COc1ccc(C2c3ccc4ccccc4c3Oc3ncn(CCCn4ccnc4)c(=N)c32)cc1OC (centres undefined) here?
A: 49.2%

Q: How did the relative % inhibition turn out when Brc1ccc(Nc2nc3ccccc3nc2Nc2ccc(Br)cc2)cc1 was run?
A: 55.2%
